Reference: PubChem BioAssay (NCATS)
“And” between values parts separate entries of the source, which are not always exact repeats. Identical values can stand only once. Inconclusive results are not listed. A call without a number means that no potency is given here. A number with no mark means an inactive call. The source made the active and inactive calls. Calls come from the whole dose curve; as a rule, active = well fitted curve in the direction sought with a large enough effect; inconclusive = small, poorly fitted or top-dose-only effect, or another doubt; inactive = no such curve, though single readings can be large; an effect the other way counts as inactive or inconclusive.

How the values were obtained:
[1] = Viability qHTS for spleen associated tyrosine kinase inhibitor (SYKi) naive MV4-11 cells (AID 1963823); note: nearly all actives have a fitted effect of over 40% in size
Procedure, shortened: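 Compounds were dispensed acoustically onto plates, MV4-11 cells (SYKi-naive) added at 500 per well, and plates incubated 72 hr at 37 C. CellTiter-Glo was added and luminescence measured after 10 min.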

[2] = Viability qHTS for spleen associated tyrosine kinase inhibitor (SYKi) drug resistant MV4-11 cells (AID 1963824); note: nearly all actives have a fitted effect of over 35% in size
Procedure, shortened: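 SYK-inhibitor-resistant MV4-11 AML cells were seeded at 500 per well onto compound and cultured 72 hours (37 °C, 5% CO2). CellTiter-Glo was then added, and after 10 min at room temperature, luminescence gave viability.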

[3] = Quantitative highthroughput screen to assess conditional lethalithy of NOMO1 cells grown in RPMI1640 with untreated serum (RPMI+s) (AID 1963876); note: nearly all actives have a fitted effect of over 35% in size
Procedure, shortened: (§1)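 Each medium arm—HPLM with 10% dialyzed FBS, or RPMI1640 with 5 mM glucose and 10% untreated or dialyzed FBS—was screened against an 11-point, 3-fold compound titration for 48 h at 37 °C, with CellTiter-Glo luminescence as endpoint.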

[4] = Quantitative highthroughput screen to assess conditional lethalithy of NOMO1 cells grown in RPMI1640 with dialyzed fetal bovine serum (RPMI+ds) (AID 1963877); note: nearly all actives have a fitted effect of over 30% in size; for Viability: series mostly up to about 46 µM
Procedure, shortened: as §1

[5] = Quantitative highthroughput screen to assess conditional lethalithy of NOMO1 cells grown in Human Plasma-Like Medium with dialyzed fetal bovine serum (HPLM+ds) (AID 1963878); note: nearly all actives have a fitted effect of over 35% in size
Procedure, shortened: as §1

[6] = Quantitative highthroughput screen to assess conditional lethalithy of P12 Ichikawa cells grown in Human Plasma-Like Medium with dialyzed fetal bovine serum (HPLM+ds) (AID 1963879); details: Potency: viability; note: nearly all actives have a fitted effect of over 35% in size; for Viability: series mostly up to about 46 µM
Procedure, shortened: as §1

[7] = Quantitative highthroughput screen to assess conditional lethalithy of P12 Ichikawa cells grown in RPMI1640 with dialyzed fetal bovine serum (RPMI+ds) (AID 1963880); details: Potency: P12-Ichikawa viability; note: nearly all actives have a fitted effect of over 35% in size
Procedure, shortened: as §1

[8] = Quantitative highthroughput screen to assess conditional lethalithy of SEM cells grown in RPMI1640 with unreated serum (RPMI+s) (AID 1963883); note: nearly all actives have a fitted effect of over 35% in size
Procedure, shortened: as §1

[9] = Quantitative highthroughput screen to assess conditional lethalithy of SEM cells grown in RPMI1640 with dialyzed fetal bovine serum (RPMI+ds) (AID 1963884); note: nearly all actives have a fitted effect of over 35% in size; for Viability: series mostly up to about 46 µM
Procedure, shortened: as §1

[10] = Cellular viability qHTS for adrenocortical cancer (ACC) cell line SW-13 (AID 1963989); details: SW-13 ACC cells viability, CellTiter-Glo, 48 h; activity (max response): hits give low values; note: nearly all actives have a fitted effect of over 65% in size;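 for activity (max response): cells grown in serum-free medium with ITS supplement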
Procedure, shortened: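 Here, serum-free SW-13 cultures were dosed up to 46 uM. Following 48 h, ATP-dependent luminescence (CellTiter-Glo) reported viable cells, and logistic modeling produced IC50 values.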

[11] = Cellular viability qHTS for adrenocortical cancer (ACC) cell line NCI-H295R (AID 1963990); note: nearly all actives have a fitted effect of over 60% in size
Procedure, shortened: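 Viability of NCI-H295R after 48 h of treatment (final up to 46 uM) measured through cellular ATP luminescence.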

[12] = Quantitative highthroughput screen to assess conditional lethalithy of P12 Ichikawa cells grown in RPMI1640 with untreated serum (RPMI+s) (AID 1963881); details: Potency: viability; note: nearly all actives have a fitted effect of over 35% in size; for Viability: series mostly up to about 46 µM
Procedure, shortened: as §1

[13] = Quantitative highthroughput screen to assess conditional lethalithy of SEM cells grown in Human Plasma-Like Medium with dialyzed fetal bovine serum (HPLM+ds) (AID 1963882); note: nearly all actives have a fitted effect of over 35% in size; for Viability: series mostly up to about 46 µM
Procedure, shortened: as §1
Potency is the fitted concentration of half-maximal effect.

SMILES	Potency [1]	Potency [2]	Potency [3]	Potency [4]	Potency [5]	Potency [6]	Potency [7]	Potency [8]	Potency [9]	activity (max response) [10]	Potency [11]	Potency [12]	Potency [13]	Potency [10]
CC[C@@H]([C@H](C)O)n1ncn(-c2ccc(N3CCN(c4ccc(OCC5CO[C@@](Cn6cncn6)(c6ccc(F)cc6F)C5)cc4)CC3)cc2)c1=O (some centres undefined)	5.9 µM (active)	4.17 µM (active)	inactive	inactive	inactive	inactive	inactive	inactive	inactive	-5.54%	inactive			
CC[C@H](C=C[C@@H](C)[C@H]1CC[C@H]2[C@@H]3CC=C4C[C@@H](O)CC[C@]4(C)[C@@H]3CC[C@]12C)C(C)C	inactive	inactive	inactive	inactive	7240 nM (active)	inactive		inactive	inactive	10.2%	inactive	inactive	inactive	
CC(C)C[C@H](NC(=O)[C@@H](NC(=O)c1cccc(-c2ccccc2)n1)[C@@H](C)O)B(O)O	14.6 nM (active) and 25.7 nM (active)	0.0204 µM (active)	74.3 nM (active)	105 nM (active)	66.2 nM (active)	52.6 nM (active)			14.8 nM (active)		180 nM (active)	37.2 nM (active)	14.8 nM (active)	285 nM (active)
CCOC(=O)C1=C(O)C(=O)N(Cc2ccccc2)C1	inactive	inactive	inactive	inactive	inactive	inactive	inactive	inactive	inactive	4.18%	inactive		inactive	
Cc1ccnc(NS(=O)(=O)c2ccc(NC(=O)Nc3ccc(S(=O)(=O)Nc4nccc(C)n4)cc3)cc2)n1	inactive	inactive	296 nM (active)	469 nM (active)	118 nM (active)	264 nM (active)	332 nM (active)	83.3 nM (active)	105 nM (active)	-24.6%	inactive		187 nM (active)	
Cc1cnc(Nc2ccc(CN3CCOCC3)cc2)nc1Nc1cccc(S(=O)(=O)NC(C)(C)C)c1	0.164 µM (active)	372 nM (active) and 326 nM (active)	4180 nM (active)	4690 nM (active)	4690 nM (active)	2960 nM (active)	4180 nM (active)	469 nM (active)			4470 nM (active)			15800 nM (active)
CN(C)Cc1ccc(-c2nc3cccc4c3n2CCNC4=O)cc1	16.6 µM (active)	18.4 µM (active)	inactive	inactive	inactive	inactive	inactive	inactive	inactive		25100 nM (active)		inactive	
CN1CCC(=C2c3ccccc3CC(=O)c3sccc32)CC1	26.3 µM (active)	23.7 µM (active) and 20.9 µM (active)	inactive	inactive	inactive	inactive		inactive	inactive	-6.42% and -1.59%	inactive	inactive	inactive	
Cc1c(-c2ccnn2C)cc(C(=O)NCc2ccc(S(C)(=O)=O)cn2)c(=O)n1-c1cccc(C(F)(F)F)c1	inactive	inactive	inactive	inactive	inactive	inactive	inactive	inactive	inactive	5.26%	inactive		inactive	
COC(=O)C1=C(C)NC(C)=C(C(=O)OCCCN2CCC(c3ccccc3)(c3ccccc3)CC2)C1c1cccc([N+](=O)[O-])c1 (centres undefined)	4.68 µM (active) and 8.41 µM (active)	4.68 µM (active) and 7.5 µM (active)	inactive	inactive	inactive	inactive	inactive		inactive				inactive	5.62 µM (active) and 13 µM (active)
COCCCOc1cc(C[C@@H](C[C@H](N)[C@@H](O)C[C@H](C(=O)NCC(C)(C)C(N)=O)C(C)C)C(C)C)ccc1OC	inactive	168 nM (active) and 5.9 µM (active)	inactive	inactive	inactive	inactive	inactive	inactive		6.05%	inactive		inactive	
CCn1c(C(=O)N(C2CC2)C2CC2)cc2c3c(ncn3C)c(Nc3cc(C)n(C)n3)nc21	1.03 µM (active) and 1.48 µM (active)	2.31 µM (active) and 3.72 µM (active)	inactive	inactive	inactive	inactive		20900 nM (active)		-6.84%		inactive		
CN1CCN(c2c(F)cc3c(=O)c(C(=O)O)cn(CCF)c3c2F)CC1	inactive	inactive	inactive	inactive	inactive	inactive		inactive	inactive	-1.49%		inactive	inactive	
O=C(Nc1ccccc1Br)N[C@@H]1CCN(c2ccc(C(F)(F)F)cn2)C1	14.8 µM (active)	23.5 µM (active)	inactive	inactive	inactive	inactive	inactive	inactive	inactive		inactive		inactive	
Cc1n[nH]c(C)c1Cc1sc2c(c1C(=O)N1C[C@H](O)CO1)c(=O)n(C)c(=O)n2CC(C)C	inactive	inactive	inactive	inactive	inactive	inactive			inactive	15%		inactive		
